Data published in publication PMC7862700, “An all-to-all approach to the identification of sequence-specific readers for epigenetic DNA modifications on cytosine”.

How the values were obtained:
Test in all cases: DAPPL (digital affinity profiling via proximity ligation, sequencing); 10 mM Tris-HCl pH 7.5, 50 mM NaCl, 1 mM DTT, 4% glycerol, room temperature, 30 min; GST-TFs on glutathione beads, 16-mer random dsDNA library, 0.1% formaldehyde crosslink after washing; high values mean tight binding
FLI1 = target: T1, FLI1 (Homo sapiens, UniProt Q01543 1-452); settings: protein: recombinant; tags: N-terminal GST; dsDNA, one strand shown
T1 sequence: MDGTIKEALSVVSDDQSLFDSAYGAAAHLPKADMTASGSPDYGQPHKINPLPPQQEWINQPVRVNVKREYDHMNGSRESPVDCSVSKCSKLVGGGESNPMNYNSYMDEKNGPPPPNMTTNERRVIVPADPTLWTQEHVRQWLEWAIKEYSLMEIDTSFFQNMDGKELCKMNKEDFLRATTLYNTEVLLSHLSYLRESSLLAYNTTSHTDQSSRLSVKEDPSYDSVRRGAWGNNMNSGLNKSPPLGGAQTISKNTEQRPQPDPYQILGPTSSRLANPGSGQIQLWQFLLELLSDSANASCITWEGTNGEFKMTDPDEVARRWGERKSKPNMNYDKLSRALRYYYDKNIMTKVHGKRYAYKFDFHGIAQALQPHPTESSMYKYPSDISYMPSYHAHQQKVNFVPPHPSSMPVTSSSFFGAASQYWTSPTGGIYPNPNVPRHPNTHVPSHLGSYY
Method in brief: (§1)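 Human transcription factors fused to GST were expressed in yeast, captured on glutathione beads, given DNA barcodes and pooled with a GST-only negative control. Pools were incubated with 200 nmole of a 16-mer random double-stranded DNA library in Tris/NaCl/DTT/glycerol buffer at room temperature for 30 min. They were then washed, crosslinked with 0.1% formaldehyde, proximity-ligated (BsaI/T4 ligase, 1 h, 37 °C), PCR-amplified and sequenced on an Illumina NextSeq500. Binding signal is each 6-mer's read frequency for a factor divided by its frequency for the GST control.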

ELK1 = target: T2, ELK1 (Homo sapiens, UniProt P19419 1-428); settings: protein: recombinant; tags: N-terminal GST; dsDNA, one strand shown
T2 sequence: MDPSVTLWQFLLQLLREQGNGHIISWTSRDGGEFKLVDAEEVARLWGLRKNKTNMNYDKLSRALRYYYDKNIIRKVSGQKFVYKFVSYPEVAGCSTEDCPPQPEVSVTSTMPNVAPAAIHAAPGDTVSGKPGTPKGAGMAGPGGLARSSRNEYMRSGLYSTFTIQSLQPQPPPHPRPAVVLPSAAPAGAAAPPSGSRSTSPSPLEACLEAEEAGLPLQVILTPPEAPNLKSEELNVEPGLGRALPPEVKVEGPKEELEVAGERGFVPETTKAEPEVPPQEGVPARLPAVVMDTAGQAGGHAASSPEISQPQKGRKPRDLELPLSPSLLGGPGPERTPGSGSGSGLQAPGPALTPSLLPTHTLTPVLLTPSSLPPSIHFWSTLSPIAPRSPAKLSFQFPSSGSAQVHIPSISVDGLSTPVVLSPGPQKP
Method in brief: as §1

GABPA = target: T3, GABPA (Homo sapiens, UniProt Q06546 1-454); settings: protein: recombinant; tags: N-terminal GST; dsDNA, one strand shown
T3 sequence: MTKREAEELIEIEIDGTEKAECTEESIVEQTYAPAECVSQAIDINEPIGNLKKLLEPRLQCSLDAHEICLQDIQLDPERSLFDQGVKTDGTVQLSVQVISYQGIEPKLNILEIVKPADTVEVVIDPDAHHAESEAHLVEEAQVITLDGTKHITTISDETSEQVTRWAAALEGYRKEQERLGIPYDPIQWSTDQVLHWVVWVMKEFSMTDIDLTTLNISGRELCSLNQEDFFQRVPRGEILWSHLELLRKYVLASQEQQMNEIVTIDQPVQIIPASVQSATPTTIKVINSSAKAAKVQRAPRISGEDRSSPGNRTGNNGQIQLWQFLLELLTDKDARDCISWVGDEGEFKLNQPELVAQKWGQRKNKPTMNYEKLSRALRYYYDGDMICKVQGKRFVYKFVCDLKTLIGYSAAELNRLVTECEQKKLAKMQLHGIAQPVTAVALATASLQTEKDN
Method in brief: as §1

ERG = target: T4, ERG (Homo sapiens, UniProt P11308 1-479); settings: protein: recombinant; tags: N-terminal GST; dsDNA, one strand shown
T4 sequence: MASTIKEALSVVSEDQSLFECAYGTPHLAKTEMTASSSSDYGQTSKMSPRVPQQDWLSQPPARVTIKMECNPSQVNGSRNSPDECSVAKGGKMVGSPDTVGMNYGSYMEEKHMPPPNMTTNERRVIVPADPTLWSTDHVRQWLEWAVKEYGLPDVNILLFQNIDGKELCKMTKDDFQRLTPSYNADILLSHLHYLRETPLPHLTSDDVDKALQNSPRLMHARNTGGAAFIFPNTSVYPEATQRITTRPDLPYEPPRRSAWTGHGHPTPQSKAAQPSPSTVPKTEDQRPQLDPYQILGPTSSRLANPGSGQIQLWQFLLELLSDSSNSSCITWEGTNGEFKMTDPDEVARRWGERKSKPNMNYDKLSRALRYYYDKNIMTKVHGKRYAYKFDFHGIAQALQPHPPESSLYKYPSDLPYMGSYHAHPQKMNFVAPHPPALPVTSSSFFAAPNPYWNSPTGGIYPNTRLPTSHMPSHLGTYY
Method in brief: as §1

ELF1 = ELF1 (Homo sapiens, UniProt P32519 1-619); settings: protein: recombinant; tags: N-terminal GST; dsDNA, one strand shown
Chain of ELF1 (P32519 whole entry): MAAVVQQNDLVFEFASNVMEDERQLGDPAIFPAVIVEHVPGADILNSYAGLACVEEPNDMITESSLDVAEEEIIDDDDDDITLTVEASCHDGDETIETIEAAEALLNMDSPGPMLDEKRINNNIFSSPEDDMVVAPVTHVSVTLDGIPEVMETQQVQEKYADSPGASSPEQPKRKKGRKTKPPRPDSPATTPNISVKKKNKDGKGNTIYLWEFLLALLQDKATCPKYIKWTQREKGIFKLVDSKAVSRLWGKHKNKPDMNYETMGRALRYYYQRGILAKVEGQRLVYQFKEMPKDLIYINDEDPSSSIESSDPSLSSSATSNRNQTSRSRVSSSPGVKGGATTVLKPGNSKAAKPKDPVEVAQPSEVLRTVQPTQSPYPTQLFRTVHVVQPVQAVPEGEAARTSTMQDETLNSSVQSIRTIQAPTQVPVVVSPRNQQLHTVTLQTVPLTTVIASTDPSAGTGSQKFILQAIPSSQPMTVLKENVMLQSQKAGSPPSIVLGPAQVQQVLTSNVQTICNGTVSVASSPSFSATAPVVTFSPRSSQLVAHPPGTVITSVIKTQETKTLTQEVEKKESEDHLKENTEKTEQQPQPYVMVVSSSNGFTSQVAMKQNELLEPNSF
Method in brief: as §1

EHF = target: T5, EHF (Homo sapiens, UniProt Q9NZC4 1-300); settings: protein: recombinant; tags: N-terminal GST; dsDNA, one strand shown
T5 sequence: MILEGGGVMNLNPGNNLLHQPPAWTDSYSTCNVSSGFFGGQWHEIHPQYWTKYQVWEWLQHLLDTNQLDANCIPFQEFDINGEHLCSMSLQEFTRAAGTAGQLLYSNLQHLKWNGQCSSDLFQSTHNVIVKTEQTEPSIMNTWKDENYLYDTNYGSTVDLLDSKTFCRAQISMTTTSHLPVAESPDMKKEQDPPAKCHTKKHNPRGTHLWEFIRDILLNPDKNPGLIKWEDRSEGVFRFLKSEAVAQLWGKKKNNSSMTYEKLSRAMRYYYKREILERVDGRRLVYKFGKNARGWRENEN
Method in brief: as §1

SPI1 = SPI1 (Homo sapiens, UniProt P17947 1-270); settings: protein: recombinant; tags: N-terminal GST; dsDNA, one strand shown
Method in brief: as §1

SPIB = SPIB (Homo sapiens, UniProt Q01892 1-262); settings: protein: recombinant; tags: N-terminal GST; dsDNA, one strand shown
Chain of SPIB (Q01892 whole entry): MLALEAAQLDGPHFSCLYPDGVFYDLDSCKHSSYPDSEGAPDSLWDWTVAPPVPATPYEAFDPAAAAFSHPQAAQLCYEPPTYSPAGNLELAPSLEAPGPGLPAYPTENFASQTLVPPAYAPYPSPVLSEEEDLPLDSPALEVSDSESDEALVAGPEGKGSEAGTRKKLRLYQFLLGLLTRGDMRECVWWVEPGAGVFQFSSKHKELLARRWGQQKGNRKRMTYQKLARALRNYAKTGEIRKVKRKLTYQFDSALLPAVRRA
Method in brief: as §1

ELK3 = target: T6, ELK3 (Homo sapiens, UniProt P41970 1-407); settings: protein: recombinant; tags: N-terminal GST; dsDNA, one strand shown
T6 sequence: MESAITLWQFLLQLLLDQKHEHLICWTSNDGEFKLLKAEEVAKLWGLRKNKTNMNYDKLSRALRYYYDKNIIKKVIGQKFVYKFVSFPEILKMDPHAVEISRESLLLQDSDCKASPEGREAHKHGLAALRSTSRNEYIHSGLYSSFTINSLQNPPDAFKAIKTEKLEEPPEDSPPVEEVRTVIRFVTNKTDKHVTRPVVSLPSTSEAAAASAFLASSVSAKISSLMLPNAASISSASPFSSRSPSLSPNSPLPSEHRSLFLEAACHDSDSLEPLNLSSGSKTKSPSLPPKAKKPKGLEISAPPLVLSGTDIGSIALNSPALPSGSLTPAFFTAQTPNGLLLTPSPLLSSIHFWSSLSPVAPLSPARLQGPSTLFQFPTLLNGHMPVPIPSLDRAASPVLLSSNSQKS
Method in brief: as §1

FEV = target: T7, FEV (Homo sapiens, UniProt Q99581 1-238); settings: protein: recombinant; tags: N-terminal GST; dsDNA, one strand shown
T7 sequence: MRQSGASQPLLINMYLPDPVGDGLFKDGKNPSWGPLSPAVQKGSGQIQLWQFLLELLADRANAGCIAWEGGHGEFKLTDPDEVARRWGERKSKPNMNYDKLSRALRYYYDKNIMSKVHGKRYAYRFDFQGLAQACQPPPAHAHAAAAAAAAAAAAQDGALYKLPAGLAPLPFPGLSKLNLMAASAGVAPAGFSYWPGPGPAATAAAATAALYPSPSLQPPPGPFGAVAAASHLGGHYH
Method in brief: as §1

ETV5 = ETV5 (Homo sapiens, UniProt P41161 1-510); settings: protein: recombinant; tags: N-terminal GST; dsDNA, one strand shown
Chain of ETV5 (P41161 whole entry): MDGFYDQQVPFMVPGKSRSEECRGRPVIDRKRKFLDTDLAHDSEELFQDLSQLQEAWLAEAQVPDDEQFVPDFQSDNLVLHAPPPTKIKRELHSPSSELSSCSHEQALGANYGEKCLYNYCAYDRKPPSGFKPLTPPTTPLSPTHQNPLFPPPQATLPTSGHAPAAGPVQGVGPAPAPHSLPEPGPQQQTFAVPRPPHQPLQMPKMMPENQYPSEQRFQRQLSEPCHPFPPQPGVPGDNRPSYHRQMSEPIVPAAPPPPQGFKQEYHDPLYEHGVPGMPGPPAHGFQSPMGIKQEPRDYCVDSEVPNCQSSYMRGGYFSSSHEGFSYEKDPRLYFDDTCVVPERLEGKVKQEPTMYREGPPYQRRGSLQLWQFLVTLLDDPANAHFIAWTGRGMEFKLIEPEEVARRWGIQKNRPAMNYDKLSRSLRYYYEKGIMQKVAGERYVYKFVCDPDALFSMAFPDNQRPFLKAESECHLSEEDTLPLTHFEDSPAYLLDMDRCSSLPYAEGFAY
Method in brief: as §1

HSF1 = HSF1 (Homo sapiens, UniProt Q00613 1-529); settings: protein: recombinant; tags: N-terminal GST; chain copies: 3; dsDNA, one strand shown
Chain of HSF1 (Q00613 whole entry): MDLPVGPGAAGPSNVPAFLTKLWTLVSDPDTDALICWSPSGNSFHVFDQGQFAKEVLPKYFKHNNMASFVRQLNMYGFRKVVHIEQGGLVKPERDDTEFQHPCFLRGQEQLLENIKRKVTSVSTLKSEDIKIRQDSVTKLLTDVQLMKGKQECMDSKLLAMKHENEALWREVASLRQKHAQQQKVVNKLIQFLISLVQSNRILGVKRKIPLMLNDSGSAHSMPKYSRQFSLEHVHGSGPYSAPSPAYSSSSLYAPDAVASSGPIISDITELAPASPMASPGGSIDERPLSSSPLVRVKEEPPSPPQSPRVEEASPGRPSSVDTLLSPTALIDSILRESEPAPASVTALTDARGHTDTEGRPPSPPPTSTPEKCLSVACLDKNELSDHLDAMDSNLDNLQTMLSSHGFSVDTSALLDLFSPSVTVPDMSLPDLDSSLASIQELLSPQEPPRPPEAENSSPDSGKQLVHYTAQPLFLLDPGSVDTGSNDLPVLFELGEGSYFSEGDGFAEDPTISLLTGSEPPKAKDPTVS
Method in brief: as §1

SPIC = target: T8, SPIC (Homo sapiens, UniProt Q8N5J4 1-248); settings: protein: recombinant; tags: N-terminal GST; dsDNA, one strand shown
T8 sequence: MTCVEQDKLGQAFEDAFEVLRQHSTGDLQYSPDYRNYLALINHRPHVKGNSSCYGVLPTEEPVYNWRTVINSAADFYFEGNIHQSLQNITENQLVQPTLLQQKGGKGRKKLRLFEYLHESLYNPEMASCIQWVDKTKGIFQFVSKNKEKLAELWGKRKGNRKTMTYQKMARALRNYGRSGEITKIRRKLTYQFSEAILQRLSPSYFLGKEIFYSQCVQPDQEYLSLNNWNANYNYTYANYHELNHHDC
Method in brief: as §1

ELF4 = ELF4 (Homo sapiens, UniProt Q99607 1-663); settings: protein: recombinant; tags: N-terminal GST; dsDNA, one strand shown
Chain of ELF4 (Q99607 whole entry): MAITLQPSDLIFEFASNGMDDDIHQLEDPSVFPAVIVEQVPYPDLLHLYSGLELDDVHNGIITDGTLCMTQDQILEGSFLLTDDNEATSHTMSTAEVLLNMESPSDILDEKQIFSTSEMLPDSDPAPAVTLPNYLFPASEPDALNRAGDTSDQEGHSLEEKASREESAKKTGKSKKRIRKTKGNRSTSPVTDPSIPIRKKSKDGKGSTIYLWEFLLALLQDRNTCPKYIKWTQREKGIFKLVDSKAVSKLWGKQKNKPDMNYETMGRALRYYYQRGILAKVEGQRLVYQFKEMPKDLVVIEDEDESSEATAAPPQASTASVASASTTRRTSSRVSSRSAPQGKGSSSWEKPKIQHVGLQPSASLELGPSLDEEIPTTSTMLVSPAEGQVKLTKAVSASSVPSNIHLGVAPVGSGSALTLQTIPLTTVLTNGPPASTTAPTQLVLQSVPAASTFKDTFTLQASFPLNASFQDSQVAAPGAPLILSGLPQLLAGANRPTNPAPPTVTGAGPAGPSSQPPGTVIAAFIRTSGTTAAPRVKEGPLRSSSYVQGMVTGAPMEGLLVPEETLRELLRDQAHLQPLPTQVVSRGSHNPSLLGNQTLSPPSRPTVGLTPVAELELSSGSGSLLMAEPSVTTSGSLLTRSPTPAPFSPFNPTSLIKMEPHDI
Method in brief: as §1

ELK4 = target: T9, ELK4 (Homo sapiens, UniProt P28324-2 1-405); settings: protein: recombinant; tags: N-terminal GST; dsDNA, one strand shown
T9 sequence: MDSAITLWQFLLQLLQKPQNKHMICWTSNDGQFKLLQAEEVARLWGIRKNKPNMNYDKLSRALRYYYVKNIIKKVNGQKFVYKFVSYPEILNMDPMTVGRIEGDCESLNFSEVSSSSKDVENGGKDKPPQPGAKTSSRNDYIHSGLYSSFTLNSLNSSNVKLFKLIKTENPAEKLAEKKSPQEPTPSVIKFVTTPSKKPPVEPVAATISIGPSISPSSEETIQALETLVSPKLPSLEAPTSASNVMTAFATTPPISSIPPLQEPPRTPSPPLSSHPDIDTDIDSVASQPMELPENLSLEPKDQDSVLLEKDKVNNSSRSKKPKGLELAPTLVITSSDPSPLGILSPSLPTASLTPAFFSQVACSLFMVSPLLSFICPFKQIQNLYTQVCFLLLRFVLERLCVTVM
Method in brief: as §1

ETV2 = target: T10, ETV2 (Homo sapiens, UniProt O00321 1-342); settings: protein: recombinant; tags: N-terminal GST; dsDNA, one strand shown
T10 sequence: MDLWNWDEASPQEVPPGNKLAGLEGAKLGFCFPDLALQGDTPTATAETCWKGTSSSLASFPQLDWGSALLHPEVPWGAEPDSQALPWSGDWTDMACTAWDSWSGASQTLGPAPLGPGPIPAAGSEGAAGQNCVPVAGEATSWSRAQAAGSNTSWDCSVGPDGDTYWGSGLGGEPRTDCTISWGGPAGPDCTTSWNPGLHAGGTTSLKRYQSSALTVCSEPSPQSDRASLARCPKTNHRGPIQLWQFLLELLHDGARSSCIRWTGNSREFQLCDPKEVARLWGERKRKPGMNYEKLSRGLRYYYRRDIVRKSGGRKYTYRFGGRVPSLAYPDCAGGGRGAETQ
Method in brief: as §1

ELF3 = target: T11, ELF3 (Homo sapiens, UniProt P78545 1-371); settings: protein: recombinant; tags: N-terminal GST; dsDNA, one strand shown
T11 sequence: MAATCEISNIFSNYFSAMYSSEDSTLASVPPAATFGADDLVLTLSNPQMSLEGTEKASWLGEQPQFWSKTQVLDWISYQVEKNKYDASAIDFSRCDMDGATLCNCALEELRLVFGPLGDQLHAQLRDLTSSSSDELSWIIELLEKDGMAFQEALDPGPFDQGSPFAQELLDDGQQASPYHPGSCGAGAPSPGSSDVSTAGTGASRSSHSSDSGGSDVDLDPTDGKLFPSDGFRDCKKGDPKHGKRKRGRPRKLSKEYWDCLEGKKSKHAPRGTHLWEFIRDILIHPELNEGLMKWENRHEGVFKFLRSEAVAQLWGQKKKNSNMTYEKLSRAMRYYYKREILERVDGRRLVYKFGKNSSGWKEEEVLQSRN
Method in brief: as §1

CRX = CRX (Homo sapiens, UniProt O43186 1-299); settings: protein: recombinant; tags: N-terminal GST; dsDNA, one strand shown
Chain of CRX (O43186 whole entry): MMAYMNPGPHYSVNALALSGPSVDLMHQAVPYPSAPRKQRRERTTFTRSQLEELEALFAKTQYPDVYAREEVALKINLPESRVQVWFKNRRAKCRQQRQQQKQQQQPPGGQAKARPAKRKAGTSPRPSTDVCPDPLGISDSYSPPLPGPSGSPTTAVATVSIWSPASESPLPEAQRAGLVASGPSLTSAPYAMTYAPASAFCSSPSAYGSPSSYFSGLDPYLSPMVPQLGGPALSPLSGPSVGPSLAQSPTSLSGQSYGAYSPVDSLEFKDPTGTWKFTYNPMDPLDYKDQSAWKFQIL
Method in brief: as §1

ETV1 = ETV1 (Homo sapiens, UniProt P50549 1-477); settings: protein: recombinant; tags: N-terminal GST; dsDNA, one strand shown
Chain of ETV1 (P50549 whole entry): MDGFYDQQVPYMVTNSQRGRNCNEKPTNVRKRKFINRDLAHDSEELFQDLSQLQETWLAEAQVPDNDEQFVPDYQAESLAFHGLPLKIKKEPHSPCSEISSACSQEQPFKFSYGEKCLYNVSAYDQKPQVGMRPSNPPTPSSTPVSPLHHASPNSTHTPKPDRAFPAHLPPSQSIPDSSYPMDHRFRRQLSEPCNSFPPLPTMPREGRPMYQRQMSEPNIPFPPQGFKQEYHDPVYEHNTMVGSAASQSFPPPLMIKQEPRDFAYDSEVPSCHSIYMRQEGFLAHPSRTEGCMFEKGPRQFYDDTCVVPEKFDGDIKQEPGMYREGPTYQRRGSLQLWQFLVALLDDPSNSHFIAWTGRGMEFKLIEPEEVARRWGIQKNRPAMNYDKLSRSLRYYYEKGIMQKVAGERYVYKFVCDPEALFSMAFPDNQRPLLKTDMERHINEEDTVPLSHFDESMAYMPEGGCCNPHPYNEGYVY
Method in brief: as §1

Sequence: CTTCAC
- binding signal (FLI1): 1.47 fold enrichment (6-mer frequency, TF over GST control)
- binding signal (ELK1): 1.42 fold enrichment (6-mer frequency, TF over GST control)
- binding signal (GABPA): 1.38 fold enrichment (6-mer frequency, TF over GST control)
- binding signal (ERG): 1.45 fold enrichment (6-mer frequency, TF over GST control)
- binding signal (ELF1): 1.45 fold enrichment (6-mer frequency, TF over GST control)
- binding signal (EHF): 1.41 fold enrichment (6-mer frequency, TF over GST control)
- binding signal (SPI1): 1.37 fold enrichment (6-mer frequency, TF over GST control)
- binding signal (SPIB): 1.41 fold enrichment (6-mer frequency, TF over GST control)
- binding signal (ELK3): 1.38 fold enrichment (6-mer frequency, TF over GST control)
- binding signal (FEV): 1.34 fold enrichment (6-mer frequency, TF over GST control)
- binding signal (ETV5): 1.37 fold enrichment (6-mer frequency, TF over GST control)
- binding signal (HSF1): 1.18 fold enrichment (6-mer frequency, TF over GST control)
- binding signal (SPIC): 1.57 fold enrichment (6-mer frequency, TF over GST control)
- binding signal (ELF4): 1.33 fold enrichment (6-mer frequency, TF over GST control)
- binding signal (ELK4): 1.45 fold enrichment (6-mer frequency, TF over GST control)
- binding signal (ETV2): 1.43 fold enrichment (6-mer frequency, TF over GST control)
- binding signal (ELF3): 1.54 fold enrichment (6-mer frequency, TF over GST control)
- binding signal (CRX): 1.17 fold enrichment (6-mer frequency, TF over GST control)
- binding signal (ETV1): 1.37 fold enrichment (6-mer frequency, TF over GST control)
